# Source: the supplement of paper PMC8728848
# Many of the other results were omitted from the sample, so the strongest signals are more common in it than they were.
# B1: Cohesin-hDC-ASGPR (Homo sapiens) (protein)
# chain: LDDLDAVRIKVDTVNAKPGDTVRIPVRFSGIPSKGIANCDFVYSYDPNVLEIIEIEPGDIIVDPNPDKSFDTAVYPDRKIIVFLFAEDSGTGAYAITKDGVFATIVAKVKEGAPNGLSVIKFVEVGGFANNDLVEQKTQFFDGGANVGDTTEPATPTTPVTTPTTTDDLDAASQNSKFQRDLVTLRTDFSNFTSNTVAEIQALTSQGSSLEETIASLKAEVEGFKQERQAGVSELQEHTTQKAHLGHCPHCPSVCVPVHSEMLLRVQQLVQDLKKLTCQVATLNNNASTEGTCCPVNWVEHQDSCYWFSHSGMSWAEAEKYCQLKNAHLVVINSREEQNFVQKYLGSAYTWMGLSDPEGAWKWVDGTDYATGFQNWKPGQPDDWQGHGLGGGEDCAHFHPDGRWNDDVCQRPYHWVCEAGLGQTSQESHHHHHH
# What was measured:
# Experiment in all cases: glycan array binding signal (z-score within array); higher = stronger binding
# Conditions in all cases: glycan notation: IUPAC condensed, linker removed
# [1] = target: GalNAc(a1-3)GalNAc
# Outline: (§1)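 The binding signal is a Z-score computed within each array and averaged over linkers. Arrays of the same protein sequence at different concentrations or buffers were also averaged together. Data originate from 3228 arrays in the Consortium for Functional Glycomics database, kept only where the protein sequence was available.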
# [2] = target: GalNAc(a1-3)GalNAc(b1-3)Gal(a1-4)Gal(b1-4)GlcNAc
# Outline: as §1
# [3] = target: GalNAc(b1-3)Gal(a1-6)Gal(b1-4)Glc
# Outline: as §1
# [4] = target: GalNAc(b1-4)GlcNAc(b1-2)Man
# Outline: as §1
# [5] = target: GalNAc3S(b1-4)[Fuc(a1-3)]GlcNAc
# Outline: as §1
# [6] = target: GalNAc4S6S(b1-4)GlcNAc
# Outline: as §1
# [7] = target: GlcNAc(a1-4)Gal(b1-4)GlcNAc(b1-3)Gal(b1-4)Glc
# Outline: as §1
# [8] = target: GlcNAc(a1-4)Gal(b1-4)GlcNAc(b1-3)Gal(b1-4)[Fuc(a1-3)]GlcNAc(b1-3)Gal(b1-4)[Fuc(a1-3)]GlcNAc
# Outline: as §1
# [9] = target: GlcNAc(a1-6)Gal(b1-4)GlcNAc
# Outline: as §1
# [10] = target: GlcNAc(b1-3)Fuc
# Outline: as §1
# [11] = target: Kdn(a2-3)Gal(b1-4)[Fuc(a1-3)]GlcNAc
# Outline: as §1
# [12] = target: Man(a1-2)Man(a1-6)[Man(a1-3)]Man(a1-6)[Man(a1-2)Man(a1-2)Man(a1-3)]Man
# Outline: as §1
# [13] = target: Neu5Ac(a2-3)Gal
# Outline: as §1
# [14] = target: Neu5Ac(a2-3)Gal(b1-4)GlcNAc
# Outline: as §1
# [15] = target: Neu5Ac(a2-3)Gal(b1-4)GlcNAc(b1-3)Gal(b1-4)GlcNAc(b1-3)[Neu5Ac(a2-3)Gal(b1-4)GlcNAc(b1-3)Gal(b1-4)GlcNAc(b1-6)]GalNAc
# Outline: as §1
# [16] = target: Neu5Ac(a2-3)Gal(b1-4)GlcNAc(b1-3)[Neu5Ac(a2-3)Gal(b1-4)GlcNAc(b1-6)]GalNAc
# Outline: as §1
# [17] = target: Neu5Ac(a2-3)Gal(b1-4)GlcNAc6S
# Outline: as §1
# [18] = target: Neu5Ac(a2-3)Gal6S(b1-4)GlcNAc
# Outline: as §1
# [19] = target: Neu5Ac(a2-3)[GalNAc(b1-4)]Gal(b1-4)Glc
# Outline: as §1
# [20] = target: Neu5Ac(a2-3)[GalNAc(b1-4)]Gal(b1-4)GlcNAc(b1-3)GalNAc
# Outline: as §1
# [21] = target: Neu5Ac(a2-6)Gal(b1-4)GlcNAc(b1-2)Man(a1-3)[Neu5Ac(a2-3)Gal(b1-4)GlcNAc(b1-2)Man(a1-6)]Man(b1-4)GlcNAc(b1-4)GlcNAc
# Outline: as §1
# [22] = target: Neu5Ac(a2-6)Gal(b1-4)GlcNAc(b1-2)Man(a1-6)[GlcNAc(b1-2)Man(a1-3)]Man(b1-4)GlcNAc(b1-4)GlcNAc
# Outline: as §1
# [23] = target: Neu5Ac(a2-8)Neu5Ac(a2-3)[Gal(b1-3)GalNAc(b1-4)]Gal(b1-4)Glc
# Outline: as §1
# [24] = target: Neu5Ac(a2-8)Neu5Ac(a2-8)Neu5Ac(a2-8)Neu5Ac(a2-3)[GalNAc(b1-4)]Gal(b1-4)Glc
# Outline: as §1
# [25] = target: Neu5Gc(a2-6)Gal(b1-4)GlcNAc
# Outline: as §1
# [26] = target: Neu5Gc(a2-6)GalNAc
# Outline: as §1
binder,measurement,setting,value
B1,glycan array binding signal (z-score),[1],2.37
same,glycan array binding signal (z-score),[2],1.97
same,glycan array binding signal (z-score),[3],2.84
same,glycan array binding signal (z-score),[4],2.86
same,glycan array binding signal (z-score),[5],-0.502
same,glycan array binding signal (z-score),[6],-0.516
same,glycan array binding signal (z-score),[7],-0.508
same,glycan array binding signal (z-score),[8],-0.444
same,glycan array binding signal (z-score),[9],-0.439
same,glycan array binding signal (z-score),[10],-0.443
same,glycan array binding signal (z-score),[11],-0.485
same,glycan array binding signal (z-score),[12],-0.48
same,glycan array binding signal (z-score),[13],-0.335
same,glycan array binding signal (z-score),[14],-0.453
same,glycan array binding signal (z-score),[15],-0.339
same,glycan array binding signal (z-score),[16],-0.495
same,glycan array binding signal (z-score),[17],-0.518
same,glycan array binding signal (z-score),[18],-0.517
same,glycan array binding signal (z-score),[19],2.91
same,glycan array binding signal (z-score),[20],1.83
same,glycan array binding signal (z-score),[21],-0.471
same,glycan array binding signal (z-score),[22],-0.387
same,glycan array binding signal (z-score),[23],3.87
same,glycan array binding signal (z-score),[24],2.95
same,glycan array binding signal (z-score),[25],-0.392
same,glycan array binding signal (z-score),[26],2.81
